Among all 350,000 compounds or so, about 9,900 (2.8%) were called active. Where a call stands in place of a potency, no number is given. Another 15% or so got no clear call; they are omitted. Calls come from the whole dose curve; as a rule, active = well fitted activation curve with a large enough effect; inconclusive = small, poorly fitted or top-dose-only effect; inactive = no such curve, though single readings can be large or run the other way. The sample as a whole holds a higher share of actives than the screen did.
Potency is the fitted concentration of half-maximal effect.

This assay in a line: A quantitative high throughput screen for small molecules that induce DNA re-replication in MCF 10a normal breast cells. Note: nearly all actives have a fitted effect of over 50% in size. The settings on record: MCF 10A DNA re-replication, Hoechst nuclear intensity, 48 h; series mostly up to 46.1 µM.
Regarding `O=c1oc2ccccc2c(=O)c2ccccc12`, the Potency entry is “inactive”. In the case of `CN1C(=O)[C@H]2[C@@H](/C=C/c3ccccc3)N3C(=O)CN(Cc4ccc(-c5ccccc5)cc4)C(=O)[C@@]3(C)[C@H]2C1=O` it was “inactive”. On to `O=C(O)/C=C/c1ccc2c(c1)OCCO2`, for which the Potency result was “inactive”. For `CCOc1ccccc1Nc1nnc(SCc2ccc(C(=O)OC)o2)s1`, the Potency was 18.4 µM (active). `Cc1ccccc1C(=O)Nc1ccc(N2CCCCCC2)cc1`: the Potency was 18.4 µM (active). For `COC(=O)c1ccccc1NC(=O)CSc1nc2c(c(=O)[nH]1)CCC2` the value was “inactive”; for `O=c1ccn([C@@H]2O[C@H](CNS(=O)(=O)c3cc4ccccc4s3)[C@@H](O)[C@H]2O)c(=O)[nH]1`, “inactive”; for `O=C(CCC(=O)N1CCN(S(=O)(=O)c2ccc(Cl)cc2)CC1)NCc1cccc(C(F)(F)F)c1`, “inactive”. In the case of `CSc1nc(N(C)NC(=O)c2cccc(C)c2)c2ccccc2n1` it was 0.231 µM (active); in that of `COc1ccccc1N1CCN(CC(=O)Nc2ccnn2C2CCCC2)CC1`, “inactive”; in that of `CCCn1c(=O)c(-c2ccccc2)c(O)c2ccccc21`, “inactive”. As to `Cc1ccc(OCCC(=O)Nc2ccc(S(=O)(=O)Nc3nccs3)cc2)cc1`, the Potency entry is “inactive”. Consider `O=C(CNC(=O)c1ccc2ccccc2c1)Nc1ncccc1O`, for which the Potency entry was “inactive”.

On to `COc1cc(/C=N/NC(=S)Nc2cccnc2)cc(OC)c1O`, for which the Potency entry is “inactive”. As for `COc1cccc(CNC(=O)CN2C(=O)NC(Cc3ccccc3)(c3ccccc3)C2=O)c1` (stereo not drawn), the Potency entry is “inactive”. Take `CCOc1ccc(C(=O)Nc2cc(OC)ccc2OC)cc1`: the Potency entry was “inactive”.

With `O=C(O)/C=C/c1cn(-c2ccccc2)nc1-c1cccs1`, the Potency result is “inactive”. For `CCCC(O)(c1ccccc1)C(c1ccccc1)c1ccccn1` (stereo not drawn), the Potency entry is “inactive”. As for `O=S(=O)(c1ccc(SCc2ccccc2)nc1)N1CCCCCC1`, the Potency entry is “inactive”. As for `CCOCc1c(C(=O)N2CCN(Cc3ccc(Br)s3)CC2)oc2ccccc12`, the Potency entry was “inactive”. As to `COc1ccc([C@H]2CC(=O)C=C(c3ccc(OC(F)(F)F)cc3)C2)cc1OC`, the Potency entry is “inactive”. For the compound `O=[N+]([O-])c1ccc(COc2ccccc2CN2CCOCC2)cc1`, the Potency entry is “inactive”. `O=C1C=C(c2cc(C(F)(F)F)cc(C(F)(F)F)c2)C[C@@H](c2ccc3c(c2)OCO3)C1`: the Potency entry was “inactive”. Take `Nc1ncnc2c1ncn2[C@@H]1O[C@H](CNS(=O)(=O)c2ccc(-c3ccno3)s2)[C@@H](O)[C@H]1O`: the Potency result is “inactive”. `CCn1c(/C=C/c2ccc([N+](=O)[O-])o2)nc2ccccc2c1=O`: the Potency was 20.6 µM (active).

As to `O=C(Nc1ccc2oc(-c3ccc4ccccc4c3)nc2c1)c1cccs1`, the Potency was 5.17 µM (active). As for `COc1ccc(CCNC(=O)Cn2c(=O)n(CC3CCCO3)c(=O)c3ccccc32)cc1OC` (stereo not drawn), the Potency result was “inactive”. Regarding `O=C(Nc1cccc(-c2nc3ccccc3[nH]2)c1)c1ccc(C(=O)Nc2cccc(-c3nc4ccccc4[nH]3)c2)cc1`, the Potency entry is “inactive”. Take `c1ccc(-n2nnnc2-c2cccnc2)cc1`: the Potency result was “inactive”.

Turning to `CN(C)c1ccc(/C=N/N(Cc2ccccc2)c2ccccc2)cc1`, the Potency result was “inactive”.

With `O=C(Nc1nc2c(F)cc(F)cc2s1)C1COc2ccccc2O1` (stereo not drawn), the Potency result is “inactive”. `CC(C)(C)[C@H]1C=C(C(=O)NCc2ccccc2)O[C@@H](OCc2ccc(CO)cc2)C1`: the Potency entry was “inactive”. Consider `COc1ccc(CN2CN(C(C)C)CSC2=S)cc1`, for which the Potency was 5.17 µM (active).

In the case of `Cc1ccc(-c2csc(NC(=O)Cn3[nH]c(=O)c4ccccc4c3=O)n2)cc1`, the Potency was 3.26 µM (active).

`Cc1ccc(-c2csc(C(C#N)=C(O)CN3CCN(C(=O)c4ccco4)CC3)n2)cc1`: the Potency result was “inactive”. As to `CC(C)(C)OC(=O)C[C@@H]1C/C=C\C[C@@H](CC(=O)N[C@H](CO)Cc2ccccc2)C(=O)NC[C@@H](c2ccccc2)OC1=O`, the Potency entry is “inactive”. Take `O=C(CSc1nc2ccccc2c(=O)n1Cc1ccc(F)cc1)NCC1CCCO1` (stereo not drawn): the Potency result was “inactive”. Turning to `CN(C(=O)c1cccc(NC(=O)C2CCN(C(=O)OC(C)(C)C)CC2)c1)C1CCC1`, the Potency entry is “inactive”. Take `O=C(NCC1CCCO1)c1ccc(S(=O)(=O)Nc2ccc(F)cc2)cc1` (stereo not drawn): the Potency result was “inactive”.

Consider `CCCn1c(CCNc2nc(-c3ccc(OC)cc3)cs2)nc2ccccc21`, for which the Potency entry is “inactive”. In the case of `CC(C)c1ccc(OCC(O)CN2CCN(c3ccccn3)CC2)cc1` (stereo not drawn) it was 16.4 µM (active); in that of `O=C(OCc1ccc(Br)cc1)c1cccc(-c2nnc(-c3ccccc3)o2)c1`, “inactive”. Turning to `NC(=O)c1ccc(NC(=O)COC(=O)c2ccc([N+](=O)[O-])cc2)cc1`, the Potency result was “inactive”. As for `COc1ccc2c(c1)c(=Cc1ccc(N(C)C)cc1)c1cc(-c3ccccc3)[n+](C)n12`, the Potency entry is “inactive”. As to `O=C(CNC(=O)c1cc(S(=O)(=O)N2CCOCC2)ccc1N1CCCC1)Nc1ccc(F)c(F)c1`, the Potency result was “inactive”.

As to `CN(C)CCCn1c(N)c(C#N)c2nc(C#N)c(C#N)nc21`, the Potency is 7.31 µM (active).

As for `CCC(=O)Nc1ccc(C(=O)Nc2cccc(OC)c2)cc1`, the Potency result was “inactive”. For `Nc1nnc2c(C(F)(F)F)nc3ccccc3n12` the value was “inactive”. In the case of `COC1=CC(=O)OC(C)(c2ccccc2)C1` (stereo not drawn) it was “inactive”.

As for `O=S(=O)(c1ccccc1)c1nc(-c2ccccc2F)oc1NCc1cccnc1`, the Potency result was “inactive”.

As to `C[C@]12CC[C@H](O)CC1=CCC1C2CC[C@@]2(C)C1CC[C@@H]2NC(=O)CCC(=O)O` (stereo partly drawn), the Potency entry is “inactive”. For `O=C(/C=C/c1cn(-c2ccccc2)nc1-c1ccc2c(c1)OCCO2)NCCCN1CCOCC1`, the Potency result was “inactive”. In the case of `c1cncc(-c2nnc3n2C2(CCCCC2)Cc2ccccc2-3)c1` it was “inactive”; in that of `COCCNC(=O)c1ccc2nc(Cc3ccc(OC)c(OC)c3)oc2c1`, 3.26 µM (active). On to `CC(=O)OCC(=O)C1(O)CCC2C3CC(C)C4=CC(=O)CCC4(C)C3C(O)CC21C` (stereo not drawn), for which the Potency entry is “inactive”. As to `CCOC(=O)CSC1=C(C#N)C(c2sccc2C)CC(=O)N1` (stereo not drawn), the Potency is 2 µM (active). Take `O=C(CCc1nnc(Cc2ccc3c(c2)OCO3)o1)NCCc1ccccc1Cl`: the Potency is 20.6 µM (active). As to `CS(=O)(=O)N(CC(O)Cn1c2ccccc2c2ccccc21)c1cccc2ccccc12` (stereo not drawn), the Potency is 16.4 µM (active). For `COc1cccc(CC2(CO)CCN(Cc3cnc(-c4cccc(C)c4)nc3)CC2)c1` the value was “inactive”; for `CCCCOC(=O)Cn1c(=N)n(CCN(CC)CC)c2ccccc21`, “inactive”. Regarding `CNS(=O)(=O)c1ccc(C(=O)NCC(=O)NCCc2ccc3c(c2)OCCO3)cc1`, the Potency entry was “inactive”. As to `Cc1cc(C(=O)N/N=C/c2ccccc2[N+](=O)[O-])c(C)o1`, the Potency entry was “inactive”.

As for `C=CCN1C=C(C(=O)c2ccccc2)C(=O)CC1`, the Potency result is “inactive”.
